Molecules are shown by their SMILES. Records with an inconclusive call do not appear. A number with no mark means an inactive call. The call rests on the fitted dose curve.

The nature of the test: qHTS assay to identify small molecule agonists of the AP-1 signaling pathway - cell viability counter screen (AID 1159525). Further: nearly all actives have a fitted effect of over 55% in size. As to conditions: ME-180 (cervical carcinoma) AP-1-bla cells viability, ATP luminescence, 5 h; series mostly up to 76.8 µM; viability change, negative = cytotoxic: at the top concentration. From the text: National Center for Advancing Translational Sciences [NCATS]
NIH Chemical Genomics Center [NCGC]
U.S. Environmental Protection Agency [EPA]
National Institutes of Environmental Health Sciences [NIEHS]
National Toxicology Program [NTP]
U.S. Food and Drug Administration [FDA]
Activator protein-1 (AP-1), a transcription factor, plays an important role in tumor genesis by regulating genes involved in cell proliferation, differentiation, apoptosis, and angiogenesis. AP-1 activity is induced by a complex network of signaling pathways that involves extracellular signals, such as growth factors. The AP-1 protein complex formed from c-Fos and c-Jun binding to the AP-1 response element results in transcriptional activation of genes containing such elements within their promoter.
Low molecular weight molecules have been discovered and developed to modulate various components of these signaling pathways, for example, MAP kinase inhibitors. However, many points of pathway modulation remain untested due to the lack of chemical probes making this signaling locus of general interest.
Using a beta-lactamase reporter-gene under control of the AP-1 response element, a cell-based assay [CellSensor(TM) AP-1-bla ME-180 developed by Invitrogen Corp.] was used to measure EGF-induced signaling. The Tox21 10K library compounds were measured for their ability to positively modulate the action of EC50 EGF on reporter gene activity. Compounds were screened in a 15-pt titration series in 1536-well format. The cytotoxicity of the Tox21 compound library against this cell line was tested in parallel by measuring the intra cellular ATP content in the same wells.
Tox21 Assay Protocol Summary:
2500 cells/5uL in Opti-MEM medium containing 0.5% dialyzed FBS, 0.1 mM NEAA, 1 mM sodium pyruvate and 10 mM HEPES was dispensed into 1536-well black wall/clear bottom plates using a Multidrop dispenser and cells were cultured at 37 degrees Celsius overnight. Next day 23 nL of compounds dissolved in DMSO, positive controls or DMSO were delivered to each well using a pin tool. The plates were incubated at 37 degrees Celsius for 5 hours. 1 uL of LiveBLAzerTM B/G FRET substrate (Solution A+B+C+D) was added to each well using a Flying Reagent Dispenser. After incubated at room temperature for 2.5 hours the plates were measured on an EnVision plate reader at Excitation 405nm, Emission1=460nm and Emission 2=530nm. The %Activity was determined from the ratio of 460nm/530nm.
After the plates were read for Beta-Lactamase assay on Envision; 3 ul Cell Titer Glo (Promega) was added to measure the cytotoxicity and the plates were then incubated at RT in dark for 30 min. The luminescence was read on ViewLux (Perkin Elmer, Shelton, CT) using 6 sec exposure. ViewLux data was expressed as relative luminescence units.
For primary data analysis, raw plate reads for each titration point were first normalized relative to […] EGF control (100%) and DMSO only wells (basal, 0%).
For primary data analysis for viability assay, raw plate reads for each titration point were first normalized Tetra n-octyl ammonium bromide control (-100%) and DMSO (control, 100%).
Take `CC(O)CC(C)O` (stereo not given): the “viability change, negative = cytotoxic” value is 4.65%.
As to `CC/C(C)=N\O[Si](C)(O/N=C(\C)CC)O/N=C(\C)CC`, the “viability change, negative = cytotoxic” value is 3.31%.
The figure for `O=C(Cn1ccnc1[N+](=O)[O-])NCc1ccccc1` is 7.53% [at 35.3 µM]; for `CCC[C@@H]1C[C@@H](C(=O)N[C@@H]([C@H]2O[C@H](SC)[C@H](O)[C@@H](O)[C@H]2O)[C@@H](C)O)N(C)C1` it is 8.07% [at 35.3 µM]; for `O=Cc1cc2ccccc2o1` it is -0.309%.
To `CCCCCCC1(C)CCC(=O)O1` (stereo not given) belongs 1.02%.
To `CN1CCOC(c2ccccc2)c2ccccc2C1` (stereo not given) belongs 7.48% [at 35.3 µM]; to `CC(C)NC(=O)c1ccc(C=O)cc1`, 1.77% [at 35.3 µM]; to `O=C1c2ccccc2C(=O)c2cc(Cl)ccc21`, 1.45% [at 6.97 µM].
With `C/C(=C1\CCOC(=O)S1)N(C=O)Cc1cnc(C)nc1N`, the “viability change, negative = cytotoxic” value is 3.75% [at 35.3 µM].
To `c1ccc2cnccc2c1` belongs 6.3%.
To `CC(N)CCCC(C)(C)O` (stereo not given) belongs 6.91% [at 35.3 µM]; to `Cc1cc(-c2ccccc2)nnc1NCCN1CCOCC1`, -0.0231% [at 35.3 µM].
In the case of `CC(C)=CCC[C@@](C)(O)[C@H]1CC=C(C)CC1`, the “viability change, negative = cytotoxic” value is -9.64% [at 35.3 µM].
The figure for `CCC(C(=O)OCCN1CCOC(c2ccccc2)C1C)c1ccccc1` (stereo not given) is -0.472% [at 35.3 µM].
In the case of `CC(=O)O[C@@H]1CC2CCC1(C)C2(C)C` (stereo not given in full), the “viability change, negative = cytotoxic” value is 0.365%.
Turning to `COC(=O)CCCCC(CCSS/C(CCO)=C(\C)N(C=O)Cc1cnc(C)nc1N)SC(C)=O` (stereo not given), the “viability change, negative = cytotoxic” value was 0.838% [at 35.3 µM].
To `CCN(CC)CCN` belongs -1.42% [at 35.3 µM]; to `CCCCCC(C)O` (stereo not given), 1.54%; to `CN(C)CCN(C)CCO`, 5.04%.
To `CCCCOC(=O)C(C)O` (stereo not given) belongs 0.532%; to `CC(=O)OC(C)=O`, 1.39%.
To `CC(=O)OC1CCCCC1C(C)(C)C` (stereo not given) belongs -6.16%; to `CCCCCCCCCCCCCBr`, -1.66%; to `CCCSSCCC`, 1.1%.
Turning to `OC[C@H]1O[C@@H](O[C@@H]2[C@@H](CO)O[C@](O)(CO)[C@H]2O)[C@H](O)[C@@H](O)[C@H]1O`, the “viability change, negative = cytotoxic” value is 5.04% [at 35.3 µM].
Regarding `O=NN(CCCl)C(=O)NC1CCCCC1`, the “viability change, negative = cytotoxic” value is 2.26% [at 35.3 µM].
The figure for `OC1OCCOC1O` (stereo not given) is -6.9%; for `CC(=O)Nc1ccc(OC(=O)c2ccccc2OC(C)=O)cc1` it is 1.99% [at 35.3 µM]; for `O=C1OCCO1` it is 0.125%.
The figure for `CNCCS(=O)(=O)O` is 0.702%; for `C=C(C)[C@@H]1CC=C(C)CC1` it is 2.67%.
In the case of `C/C=C(\C)C(C)=O`, the “viability change, negative = cytotoxic” value is -10.1%.
Consider `COS(=O)(=O)O`, for which the “viability change, negative = cytotoxic” value is -0.438%.
`CN(C)C(C)(C)CO`: the “viability change, negative = cytotoxic” value is -0.687%.
Regarding `CCC(C)OC(C)CC` (stereo not given), the “viability change, negative = cytotoxic” value is 14.2%.
In the case of `COc1cc(OC)nc(O[C@H](C(=O)O)C(OC)(c2ccccc2)c2ccccc2)n1`, the “viability change, negative = cytotoxic” value is -3.41% [at 35.3 µM].
Turning to `N[C@@H](CSCCCO)C(=O)O`, the viability change, negative = cytotoxic was 8.07% [at 15.8 µM].
Regarding `C/C=C(\C)C(=O)OCCc1ccccc1`, the “viability change, negative = cytotoxic” value was -10.2%.
As for `CN(C)CCCCl`, the “viability change, negative = cytotoxic” value was 0.949%.
